The whole screen tested about 5,500 compounds, of which about 2,000 (36%) were called active. Not shown: some 18% with an inconclusive outcome. No stated cut-off is given here; in the data, active means normalized growth mostly below about 0.91 (no sharp cut-off); inconclusive means no clear call, values can overlap the other calls; inactive means mostly above about 0.92. Some of the results follow.
Test: chemical genetic growth profiling, strain panel (AID 1159580);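 further: tested at 20 µM; growth read once vehicle control cultures reached saturation at 30 °C; 1 = growth at the plate median or of vehicle wells; lower values mean less growth of the strain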
Settings: growth OD
[1] = S. cerevisiae deletion strains, locus YAL013W, strain DEP1, hits give low values
[2] = S. cerevisiae deletion strains, locus YBR229C, strain ROT2, hits give low values
[3] = S. cerevisiae deletion strains, locus YDL101C, strain DUN1, hits give low values
[4] = S. cerevisiae deletion strains, locus YDL134C, strain PPH21, hits give low values
[5] = S. cerevisiae deletion strains, locus YDR150W, strain NUM1, hits give low values
[6] = S. cerevisiae deletion strains, locus YEL061C, strain CIN8, hits give low values
[7] = S. cerevisiae deletion strains, locus YGR078C, strain PAC10, hits give low values
[8] = S. cerevisiae deletion strains, locus YHR030C, strain SLT2, hits give low values
[9] = S. cerevisiae deletion strains, locus YHR087W, strain rtc3, hits give low values
[10] = S. cerevisiae deletion strains, locus YJR043C, strain POL32, hits give low values
[11] = S. cerevisiae deletion strains, locus YJR075W, strain HOC1, hits give low values
[12] = S. cerevisiae deletion strains, locus YLR039C, strain RIC1, hits give low values
[13] = S. cerevisiae deletion strains, locus YLR058C, strain SHM2 (second series), hits give low values
[14] = S. cerevisiae deletion strains, locus YLR085C, strain ARP6, hits give low values
[15] = S. cerevisiae deletion strains, locus YLR262C, strain YPT6, hits give low values
[16] = S. cerevisiae deletion strains, locus YML094W, strain GIM5, hits give low values
[17] = S. cerevisiae deletion strains, locus YMR219W, strain ESC1, hits give low values
[18] = S. cerevisiae deletion strains, locus YMR263W, strain SAP30, hits give low values
[19] = S. cerevisiae deletion strains, locus YNL153C, strain GIM3, hits give low values
[20] = S. cerevisiae deletion strains, locus YNL298W, strain CLA4 (second series), hits give low values
[21] = S. cerevisiae deletion strains, locus YNL322C, strain KRE1, hits give low values
[22] = S. cerevisiae deletion strains, locus YNR030W, strain Alg12, hits give low values
[23] = S. cerevisiae deletion strains, locus YPL055C, strain LGE1, hits give low values
[24] = S. cerevisiae deletion strains, locus YPL241C, strain CIN2, hits give low values
[25] = S. cerevisiae deletion strains, locus YPR135W, strain CTF4, hits give low values

Measured: normalized growth

O=C(Nc1cc2cc([N+](=O)[O-])ccc2oc1=O)c1c(F)cccc1F
inactive: [1] 1.02 | [2] 1.02 | S. cerevisiae deletion strains, locus YCL061C, strain MRC1, hits give low values 0.989 | [3] 0.98 | [4] 1.01 | [5] 0.96 | [6] 1.01 | [7] 1 | [8] 0.994 | [9] 1.09 | S. cerevisiae deletion strains, locus YJL187C, strain SWE1, hits give low values 1.03 | [10] 0.999 | [11] 1.02 | [12] 1.07 | [13] 1.04 | [14] 1.07 | [15] 1.07 | [16] 1.05 | [17] 1.03 | [18] 0.936 | S. cerevisiae deletion strains, locus YNL128W, strain TEP1, hits give low values 1.01 | [19] 1.02 | [20] 1.02 | [21] 1.01 | [22] 1.04 | S. cerevisiae deletion strains, locus YOL006C, strain TOP1, hits give low values 1 | [23] 1.03 | [24] 1.02 | [25] 1.01

CCN(CC)c1ccc(NC(=O)c2c(F)cccc2F)c(N(CC)CC)n1
active: S. cerevisiae deletion strains, locus YMR307W, strain GAS1, hits give low values 0.574
inactive: [1] 0.986 | [2] 0.98 | [3] 0.955 | [4] 0.993 | [5] 0.99 | [6] 0.964 | [7] 0.98 | [8] 0.698 | [9] 0.952 | [10] 0.99 | [11] 0.954 | [12] 0.815 | [13] 1 | [14] 0.91 | [15] 0.863 | [16] 0.953 | [17] 0.997 | [18] 1 | [19] 0.991 | [20] 0.935 | [21] 0.987 | [22] 0.942 | [23] 0.963 | [24] 1.05 | [25] 0.8 | S. cerevisiae strains, strain wild type, hits give low values 0.988

— PubChem BioAssay AID1159580 (chemical genetic matrix, 2015)
